Source: PubChem
GLS inh: blocks human kidney-isoform glutaminase activity; GLS enzymatic activity, qHTS titration; AID 624170; hit rate 0.21% among 410,000; O94925; Potency, µM (series often up to 45.5 µM), actives largely listed as inhibitors
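Compounds were pin-transferred onto hKGA, after which L-glutamine (1 mM solution) and a detection mix of glutamate oxidase, HRP and Amplex Red were added. Initial and 30 min RT fluorescence reads were collected.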
GLP1R inv ag: inverse agonists of human GLP-1 receptor; HEK293 GLP-1R CRE-luciferase, luminescence, 24 h; GLP-1R form is constitutively active; P43220; hit rate 1.6% among 410,000; Potency, µM (highest dose often 38.3 µM), usual class: inhibitors; note: nearly all actives have a fitted effect of over 55% in size
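Luminescence readout: a drop in cAMP-driven luciferase signal flags inverse agonism at a constitutively active GLP-1R stably expressed in HEK293. Compound exposure lasted 24 hr at 37 deg C, 5% CO2.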
GLP1R ag: agonists of human GLP-1 receptor | HEK293 GLP-1R CRE-luciferase, luminescence, 4-6 h; cells express a hypersensitive GLP-1R form | P43220 | AID 624172 | hit rate 0.007% among 380,000 | Potency, µM (top dose mostly 45.6 µM), hits mostly activators
KCNH2 3.1 inh: KCNH2 3.1 (human) potassium channel inhibition | AID 720553 | hit rate 0.95% among 340,000 | activity change, % (tested at about 1.8 µM) | U2OS KCNH2 3.1, thallium flux FluxOr; hits give low values;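 active = maximum activity change below -70%; inconclusive = maximum activity change from -70% to -50%; inactive = maximum activity change above -50%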;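 note: thallium influx rate constant from kinetic fluorescence after stimulation buffer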
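Virally transduced U2OS (3.1 isoform, 4 h infection in dark at RT) → overnight 37 C → FluxOr + Red40 in HBSS/HEPES, 45 min → stimulation buffer, 2 min kinetic read → rate constant vs DMSO controls.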
hERG WT inh: inhibitors of human wildtype KCNH2 potassium channel; U2OS, BacMam KCNH2, thallium flux FluxOr; hits give low values; activity change, % at 1.84 µM; Q12809; AID 720551; hit rate 0.37% among 340,000;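 active = maximum activity change below -70%; inconclusive = maximum activity change between -70% and -50%; inactive = maximum activity change above -50%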
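U2OS cells transduced with wild-type KCNH2 virus are loaded with FluxOr dye for 45 min, and thallium flux is measured in kinetic reads before and after stimulation buffer. Rate constants are normalized to DMSO controls.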
HEK293 tox: cytotoxicity in counter-screen for GLP-1R inverse agonists; Potency, µM (highest dose often 38.3 µM), actives largely listed as inhibitors; hit rate 0.13% among 410,000; HEK293 cAMP-luciferase reporter cells, luminescence, 24 h;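 note: loss of luciferase light is scored as toxicity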
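Compound-treated cells are incubated 24 hr at 37 deg C under 5% CO2 after a 12 hour attachment period, then luciferase detection reagent is added and luminescence is measured following 12 min at room temperature; lowered signal indicates toxicity.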
Numbers stand for hits; n = inactive; u = inconclusive; x = no result given. Rows were chosen to be rich in hits. Some 2.8% of all compounds tested hit in one or more screens of this group. Unless noted, calls come from the whole dose curve; as a rule, active = well fitted curve in the direction sought with a large enough effect; inconclusive = small, poorly fitted or top-dose-only effect, or another doubt; inactive = no such curve, though single readings can be large; an effect the other way counts as inactive or inconclusive.

SMILES	GLS inh	GLP1R inv ag	GLP1R ag	KCNH2 3.1 inh	hERG WT inh	HEK293 tox
CCOC(=O)c1c(-n2c(C)cc(C=C3C(=O)NC(=O)NC3=O)c2C)sc2c1CCCC2	n	n	n	n	n	n
CCOc1ccc(CCNC(=O)c2cc3c(-c4ccc(OC)c(OC)c4)nn(C)c3s2)cc1OCC	n	u	x	x	x	n
COc1ccc2[nH]cc(CCN(C)C)c2c1	n	n	n	n	n	n
CN1CC(C(=O)c2ccc(F)cc2)C(c2ccc(F)cc2)C1 (centres undefined)	n	u	n	n	n	n
Oc1cc[c]([Hg][Cl])cc1	u	x	n	x	x	x
CCN(CC)c1ccc(/C=C/C(=O)c2ccc(Br)cc2)cc1	n	u	n	u	-167	n
N/N=C/C(=N\Nc1ccc(Cl)cc1)C(=O)c1ccncc1	n	n	n	n	n	u
OC[C@@H]1[C@@H](c2ccc(Cl)cc2)C(c2ccc(F)cc2)=NN1c1ccccc1	n	u	n	n	n	n
COc1ccc(C2CN(C)CC2C(=O)c2ccc(C)cc2)cc1Cl (centres undefined)	n	10µM	n	n	n	n
CCCCC(=O)NC(=S)Nc1nnn(CCC)n1	n	11.2µM	n	n	n	u
O=C1NC[C@H](CCCCN2C[C@@H](Cc3ccccc3)N(CCC3CCCCC3)C(=O)C2=O)N(CCC2CCCCC2)C1=O	n	n	n	x	x	n
COc1ccc(C(=O)Nc2ccc(S(=O)(=O)N(Cc3ccccc3)c3ccccc3)cc2)cc1	n	5µM	x	x	x	n
Cc1ccc2[nH]c(C)c(CCNCc3cccnc3)c2c1	n	n	n	n	n	n
CC(C)C[C@H](NC(=O)c1[nH]cnc1C(=O)Nc1ccccc1)C(=O)OC(C)(C)C	n	u	n	n	n	u
O=c1[nH]c(=O)n(Cc2ccc(F)cc2)c(O)c1/C=N/Nc1ccccc1	n	4.47µM	n	n	n	n
Cc1ccsc1C(=O)C1CCCN(Cc2cccn2-c2ccccn2)C1 (centres undefined)	n	u	n	-75	n	u
COc1ccc(OC)c(N2C(=O)NC(=O)/C(=C\c3ccc([N+](=O)[O-])s3)C2=O)c1	10µM	n	n	n	n	n
CN(C)CCc1c[nH]c2ccccc12	n	x	n	x	x	x
O=c1[nH]c(=O)n(Cc2ccc(F)cc2)c(O)c1C=NCCCO	n	n	n	n	n	n
COc1ccc(Oc2ccc(/C=C/C(=O)c3ccc(O)cc3)cc2[N+](=O)[O-])cc1	n	u	n	n	n	u
O=C(c1ccccc1)c1nn(-c2ccc(Cl)cc2)c(=O)cc1C(F)(F)F	n	4µM	n	n	n	u
Cc1oc2c(c1C(=O)NCc1cccnc1)C(=O)c1ccccc1C2=O	n	3.2µM	n	n	n	u
O=C(/C=C/c1ccc(Br)cc1)c1ccc(NC2=NCCCS2)cc1	n	5µM	n	n	n	u
CCC(C)NC(=O)c1c(N)n(CC2CCCO2)c2nc3ccccc3nc12 (centres undefined)	n	7.9µM	n	n	n	n
O=C1C=C(N2CCOCC2)c2ccccc2C1=O	n	u	n	n	n	11µM
O=C(O)c1nn(Cc2ccc(Cl)cc2)c2ccccc12	n	n	n	n	n	n
CC(=O)c1ccc(NC2=NCCCS2)cc1	n	n	n	n	n	n
CC(C)(C)[C@@H]1COC(=O)[C@@H](Cc2ccc(F)cc2)CC/C=C\C[C@@H](CC(=O)N(CCO)Cc2ccccc2)C(=O)N1	n	10µM	n	n	n	n
Cc1cccc(N2C(=O)NC(=O)/C(=C\c3cc(C)n(-c4sc5c(c4C#N)CCCC5)c3C)C2=O)c1C	n	3.55µM	n	n	n	n
